About 360 (0.41%) of roughly 87,000 compounds were called active. This is one part of a sample in which actives are shown more often than they occur. No stated cut-off is given here; in the data, active means cytotoxicity above about 50%; inactive means the rest.
Assay: cytotoxicity in HT1080 fibrosarcoma cells, cell-based, fluorescence readout (AID 620);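 further: cells exposed to compound overnight then 4 h with Alamar Blue; 0% = vehicle DMSO and 100% = killing control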
Settings: HT1080 viability, at 10 µM, stronger effect = higher value

SMILES | cytotoxicity
CCOC(=O)c1cccc(NC(=O)c2cccnc2)c1 | 0.2% (inactive)
CC(C(=O)OCc1nnc(-c2ccccc2)o1)N1C(=O)c2ccccc2C1=O (stereo not drawn) | 4.5% (inactive)
CC1CC(C)CN(C(=O)c2ccccc2Nc2ccc(SC(F)F)cc2)C1 (stereo not drawn) | -5.3% (inactive)
CN1/C(=C\C(=O)c2ccco2)C(C)(C)c2ccccc21 | 9% (inactive)
O=C(Nc1ccc(N2CCN(C(=O)c3ccccc3)CC2)c(Cl)c1)c1ccc(Br)o1 | 22.5% (inactive)
CCCN(C(=O)Cn1ncc2c(=O)oc3ccccc3c21)c1cccc(C)c1 | -2.3% (inactive)
Cc1cc(C(=O)NCCCN2CCN(C3CCCCC3)CC2)n(-c2ccccc2)n1 | 13.2% (inactive)
Cc1onc(-c2c(F)cccc2Cl)c1C(=O)OCn1nnc2ccccc2c1=O | -0.3% (inactive)
CCOC(=O)N1CCN(C(=O)c2cnsn2)CC1 | -5.1% (inactive)
Cc1ccc2[nH]c(=O)c(CN(Cc3ccco3)C(=O)c3cccs3)cc2c1 | 4.9% (inactive)
Nc1cccc(Nc2nc(OC(C(F)(F)F)C(F)(F)F)nc(OC(C(F)(F)F)C(F)(F)F)n2)c1 | -15.3% (inactive)
O=C1C(Cl)=C(Nc2ccccc2O)C(=O)N1c1ccccc1 | -3.8% (inactive)
CN1CCN(Cc2cc(COCc3ccccc3)c3cccnc3c2O)CC1 | 43.1% (inactive)
CCOCCCNC(=O)C1CCN(S(=O)(=O)N2CCCCC2)CC1 | 1.1% (inactive)
O=C(OCC(=O)N1CCc2ccccc21)c1cccnc1Cl | -2.9% (inactive)
CCOC(=O)N1CCN(C(=O)c2cccn3c(=O)c4sccc4nc23)CC1 | -2.4% (inactive)
CCn1c(SCC(=O)c2cc(C)n(-c3ccc(C(=O)OC)cc3)c2C)nnc1-c1cccnc1 | 69.6% (active)
CCC(C)(C)n1c(=O)[nH]c2c(c1=O)CCC2 | 25.2% (inactive)
OC1CCN(c2c3c(nc4cc(-c5ccc(F)cc5)nn24)CCC3)CC1 | -17.8% (inactive)
O=C(Nc1ccc(N2CCCC2)c(Cl)c1)c1ccc(Br)o1 | 12.7% (inactive)
CN1CC2=Cc3ccccc3OC23Oc2ccccc2C=C3C1 | 51.7% (active)
COC(=O)Nc1nc2ccc(C(=O)c3ccccc3)cc2[nH]1 | 61.1% (active)
COc1ccccc1C(=O)NC1CCCCCCC1 | 3.1% (inactive)
COc1ccccc1N1CCN(C(=O)C2c3ccccc3Oc3ccccc32)CC1 | 56% (active)
CCC(=O)NCC(c1cccs1)N1CCOCC1 (stereo not drawn) | -3.1% (inactive)
CCCCCc1ccc(-c2ccc(=O)[nH]n2)cc1 | 15.3% (inactive)
COC(=O)C1=C(C)C(c2ccc(OC)cc2OC)NC(=O)N1 (stereo not drawn) | 2.9% (inactive)
COC(=O)CNC(=O)[C@@]1(C)C=C[C@@H](Cc2ccccc2)N1C(=O)OC | 89.9% (active)

From PubChem BioAssay AID620 (Sanford-Burnham Center for Chemical Genomics, 2007)
